# Data published in PubChem BioAssay AID1159580 (chemical genetic matrix, 2015).
# Screen size: about 5,500 compounds; about 2,000 (36%) were called active. Inconclusive results (about 18%) are left out. The list shows a part of the results. Unmarked numbers belong to inactive results. Cut-off read from the data, not from the text of the source: active = normalized growth mostly below about 0.91 (no sharp cut-off); inconclusive = no clear call, values can overlap the other calls; inactive = mostly above about 0.92.
# Test: chemical genetic growth profiling, strain panel (AID 1159580);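 note: tested at 20 µM; growth read once vehicle control cultures reached saturation at 30 °C; 1 = growth at the plate median or of vehicle wells; lower values mean less growth of the strain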
# Settings: growth OD
# [1] = S. cerevisiae deletion strains, locus YDL101C, strain DUN1, stronger effect = lower value
# [2] = S. cerevisiae deletion strains, locus YHR030C, strain SLT2, stronger effect = lower value
structure (smiles),measurement,setting,value
CCn1nc(C)cc1C(=O)O,normalized growth,"S. cerevisiae deletion strains, locus YAL013W, strain DEP1, stronger effect = lower value",0.992
same,normalized growth,"S. cerevisiae deletion strains, locus YBR229C, strain ROT2, stronger effect = lower value",1.01
same,normalized growth,[1],1.03
same,normalized growth,"S. cerevisiae deletion strains, locus YDR150W, strain NUM1, stronger effect = lower value",0.914
same,normalized growth,"S. cerevisiae deletion strains, locus YEL061C, strain CIN8, stronger effect = lower value",1.03
same,normalized growth,"S. cerevisiae deletion strains, locus YGR078C, strain PAC10, stronger effect = lower value",1.02
same,normalized growth,[2],1.07
same,normalized growth,"S. cerevisiae deletion strains, locus YHR087W, strain rtc3, stronger effect = lower value",1.01
same,normalized growth,"S. cerevisiae deletion strains, locus YJL187C, strain SWE1, stronger effect = lower value",1.02
same,normalized growth,"S. cerevisiae deletion strains, locus YJR043C, strain POL32, stronger effect = lower value",0.962
same,normalized growth,"S. cerevisiae deletion strains, locus YJR075W, strain HOC1, stronger effect = lower value",1.02
same,normalized growth,"S. cerevisiae deletion strains, locus YKL190W, strain CNB1, stronger effect = lower value",1.02
same,normalized growth,"S. cerevisiae deletion strains, locus YLR039C, strain RIC1, stronger effect = lower value",1.1
same,normalized growth,"S. cerevisiae deletion strains, locus YLR058C, strain SHM2 (second series), stronger effect = lower value",1.02
same,normalized growth,"S. cerevisiae deletion strains, locus YLR085C, strain ARP6, stronger effect = lower value",1.3 [resistant] (active)
same,normalized growth,"S. cerevisiae deletion strains, locus YLR262C, strain YPT6, stronger effect = lower value",1.07
same,normalized growth,"S. cerevisiae deletion strains, locus YML094W, strain GIM5, stronger effect = lower value",1.02
same,normalized growth,"S. cerevisiae deletion strains, locus YMR219W, strain ESC1, stronger effect = lower value",1.01
same,normalized growth,"S. cerevisiae deletion strains, locus YMR263W, strain SAP30, stronger effect = lower value",0.987
same,normalized growth,"S. cerevisiae deletion strains, locus YMR307W, strain GAS1, stronger effect = lower value",1.24
same,normalized growth,"S. cerevisiae deletion strains, locus YNL153C, strain GIM3, stronger effect = lower value",1
same,normalized growth,"S. cerevisiae deletion strains, locus YNL298W, strain CLA4 (second series), stronger effect = lower value",1.04
same,normalized growth,"S. cerevisiae deletion strains, locus YNL322C, strain KRE1, stronger effect = lower value",0.999
same,normalized growth,"S. cerevisiae deletion strains, locus YNR030W, strain Alg12, stronger effect = lower value",1.02
same,normalized growth,"S. cerevisiae deletion strains, locus YPL055C, strain LGE1, stronger effect = lower value",0.931
same,normalized growth,"S. cerevisiae deletion strains, locus YPL241C, strain CIN2, stronger effect = lower value",1.03
same,normalized growth,"S. cerevisiae deletion strains, locus YPR135W, strain CTF4, stronger effect = lower value",0.994
same,normalized growth,"S. cerevisiae strains, strain wild type, stronger effect = lower value",1.02
CCn1nc(C)cc1C(=O)Sc1cccc(Br)c1,normalized growth,"S. cerevisiae deletion strains, locus YAR019C, strain CDC15, stronger effect = lower value",0.917
same,normalized growth,"S. cerevisiae deletion strains, locus YBL105C, strain PKC1, stronger effect = lower value",0.934
same,normalized growth,"S. cerevisiae deletion strains, locus YBR135W, strain CKS1, stronger effect = lower value",0.91
same,normalized growth,"S. cerevisiae deletion strains, locus YBR136W, strain MEC1, stronger effect = lower value",0.942
same,normalized growth,"S. cerevisiae deletion strains, locus YBR160W, strain CDC28, stronger effect = lower value",0.924
same,normalized growth,"S. cerevisiae deletion strains, locus YDL017W, strain CDC7, stronger effect = lower value",0.935
same,normalized growth,"S. cerevisiae deletion strains, locus YDL028C, strain MPS1, stronger effect = lower value",0.924
same,normalized growth,[1],0.951
same,normalized growth,"S. cerevisiae deletion strains, locus YDL108W, strain KIN28, stronger effect = lower value",0.93
same,normalized growth,"S. cerevisiae deletion strains, locus YDL132W, strain cdc53, stronger effect = lower value",0.922
same,normalized growth,"S. cerevisiae deletion strains, locus YDL214C, strain PRR2, stronger effect = lower value",0.706
same,normalized growth,"S. cerevisiae deletion strains, locus YDR052C, strain DBF4, stronger effect = lower value",0.971
same,normalized growth,"S. cerevisiae deletion strains, locus YDR054C, strain cdc34, stronger effect = lower value",0.885
same,normalized growth,"S. cerevisiae deletion strains, locus YDR226W, strain ADK1, stronger effect = lower value",0.925
same,normalized growth,"S. cerevisiae deletion strains, locus YDR477W, strain SNF1, stronger effect = lower value",0.65 (active)
same,normalized growth,"S. cerevisiae deletion strains, locus YER123W, strain YCK3, stronger effect = lower value",0.592 (active)
same,normalized growth,"S. cerevisiae deletion strains, locus YER133W, strain GLC7, stronger effect = lower value",0.784
same,normalized growth,"S. cerevisiae deletion strains, locus YFL009W, strain cdc4, stronger effect = lower value",0.883 (active)
same,normalized growth,"S. cerevisiae deletion strains, locus YFL029C, strain CAK1, stronger effect = lower value",0.904
same,normalized growth,"S. cerevisiae deletion strains, locus YFR003C, strain YPI1, stronger effect = lower value",0.932
same,normalized growth,"S. cerevisiae deletion strains, locus YFR019W, strain FAB1, stronger effect = lower value",0.737 (active)
same,normalized growth,"S. cerevisiae deletion strains, locus YFR028C, strain CDC14, stronger effect = lower value",0.933
same,normalized growth,"S. cerevisiae deletion strains, locus YGR040W, strain KSS1, stronger effect = lower value",0.747
same,normalized growth,"S. cerevisiae deletion strains, locus YGR052W, strain FMP48, stronger effect = lower value",0.725
same,normalized growth,"S. cerevisiae deletion strains, locus YGR092W, strain DBF2, stronger effect = lower value",0.332 (active)
same,normalized growth,[2],0.613 (active)
same,normalized growth,"S. cerevisiae deletion strains, locus YHR079C, strain IRE1, stronger effect = lower value",0.476 (active)
same,normalized growth,"S. cerevisiae deletion strains, locus YHR082C, strain KSP1, stronger effect = lower value",0.626
same,normalized growth,"S. cerevisiae deletion strains, locus YHR205W, strain SCH9, stronger effect = lower value",0.527 (active)
same,normalized growth,"S. cerevisiae deletion strains, locus YIL147C, strain SLN1, stronger effect = lower value",0.933
same,normalized growth,"S. cerevisiae deletion strains, locus YJL095W, strain BCK1, stronger effect = lower value",0.551
same,normalized growth,"S. cerevisiae deletion strains, locus YJL128C, strain PBS2, stronger effect = lower value",0.913
same,normalized growth,"S. cerevisiae deletion strains, locus YJL157C, strain FAR1, stronger effect = lower value",0.638 (active)
same,normalized growth,"S. cerevisiae deletion strains, locus YJR016C, strain ILV3, stronger effect = lower value",0.921
same,normalized growth,"S. cerevisiae deletion strains, locus YJR066W, strain TOR1 (second series), stronger effect = lower value",0.227 (active)
same,normalized growth,"S. cerevisiae deletion strains, locus YJR066W, strain TOR1, stronger effect = lower value",0.543
same,normalized growth,"S. cerevisiae deletion strains, locus YKL048C, strain ELM1, stronger effect = lower value",0.924
same,normalized growth,"S. cerevisiae deletion strains, locus YKL067W, strain YNK1, stronger effect = lower value",0.714 (active)
same,normalized growth,"S. cerevisiae deletion strains, locus YKL101W, strain HSL1, stronger effect = lower value",0.786
same,normalized growth,"S. cerevisiae deletion strains, locus YKL193C, strain SDS22, stronger effect = lower value",0.927
same,normalized growth,"S. cerevisiae deletion strains, locus YKL203C, strain TOR2, stronger effect = lower value",0.746
same,normalized growth,"S. cerevisiae deletion strains, locus YLR113W, strain HOG1, stronger effect = lower value",0.461 (active)
same,normalized growth,"S. cerevisiae deletion strains, locus YLR133W, strain CKI1, stronger effect = lower value",0.724 (active)
same,normalized growth,"S. cerevisiae deletion strains, locus YLR403W, strain SFP1, stronger effect = lower value",0.566 (active)
same,normalized growth,"S. cerevisiae deletion strains, locus YML070W, strain DAK1, stronger effect = lower value",0.727
same,normalized growth,"S. cerevisiae deletion strains, locus YMR001C, strain CDC5, stronger effect = lower value",0.904
same,normalized growth,"S. cerevisiae deletion strains, locus YMR205C, strain PFK2 (second series), stronger effect = lower value",0.819
same,normalized growth,"S. cerevisiae deletion strains, locus YMR277W, strain FCP1, stronger effect = lower value",0.914
same,normalized growth,"S. cerevisiae deletion strains, locus YNL006W, strain LST8, stronger effect = lower value",0.917
same,normalized growth,"S. cerevisiae deletion strains, locus YNL020C, strain ARK1, stronger effect = lower value",0.697 (active)
same,normalized growth,"S. cerevisiae deletion strains, locus YNL161W, strain CBK1, stronger effect = lower value",0.937
same,normalized growth,"S. cerevisiae deletion strains, locus YNL183C, strain NPR1, stronger effect = lower value",0.629
same,normalized growth,"S. cerevisiae deletion strains, locus YNL207W, strain RIO2, stronger effect = lower value",0.918
same,normalized growth,"S. cerevisiae deletion strains, locus YNL222W, strain SSU72, stronger effect = lower value",0.917
same,normalized growth,"S. cerevisiae deletion strains, locus YNL307C, strain MCK1 (second series), stronger effect = lower value",0.601 (active)
same,normalized growth,"S. cerevisiae deletion strains, locus YOL078W, strain AVO1, stronger effect = lower value",0.91
same,normalized growth,"S. cerevisiae deletion strains, locus YOL136C, strain PFK27, stronger effect = lower value",0.701
same,normalized growth,"S. cerevisiae deletion strains, locus YOR061W, strain CKA2, stronger effect = lower value",0.662 (active)
same,normalized growth,"S. cerevisiae deletion strains, locus YOR119C, strain RIO1, stronger effect = lower value",0.741
same,normalized growth,"S. cerevisiae deletion strains, locus YOR231W, strain MKK1, stronger effect = lower value",0.486 (active)
same,normalized growth,"S. cerevisiae deletion strains, locus YOR329C, strain SCD5, stronger effect = lower value",0.935
same,normalized growth,"S. cerevisiae deletion strains, locus YPL031C, strain PHO85, stronger effect = lower value",0.619 (active)
same,normalized growth,"S. cerevisiae deletion strains, locus YPL153C, strain RAD53, stronger effect = lower value",0.551 (active)
same,normalized growth,"S. cerevisiae deletion strains, locus YPL204W, strain HRR25, stronger effect = lower value",0.676
same,normalized growth,"S. cerevisiae deletion strains, locus YPL209C, strain IPL1, stronger effect = lower value",0.936
same,normalized growth,"S. cerevisiae deletion strains, locus YPL256C, strain CLN2, stronger effect = lower value",0.634 (active)
same,normalized growth,"S. cerevisiae deletion strains, locus YPR025C, strain CCL1, stronger effect = lower value",0.935
same,normalized growth,"S. cerevisiae deletion strains, locus YPR106W, strain ISR1, stronger effect = lower value",0.97
same,normalized growth,"S. cerevisiae deletion strains, locus YPR111W, strain DBF20, stronger effect = lower value",0.955
same,normalized growth,"S. cerevisiae deletion strains, strain NNK1, stronger effect = lower value",0.963
same,normalized growth,"S. cerevisiae deletion strains, strain TSCII, stronger effect = lower value",0.908
